HIF-2a inh = inhibitors of HIF-2a | AID 624352 | inhibition, % at 18.8 µM | 360,000 tested, 0.72% active | 786-0 RCC cells HIF-2a reporter, luciferase luminescence, overnight;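 active = inhibition of the luminescence signal of 40% or more relative to plate controls, in a single-dose primary screen at 18.75 µM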
EWS-Fli inh = inhibitors of EWS/Fli oncoprotein transcriptional activity; A673 NR0B1-luciferase reporter, viability-normalised; inhibition, % at 12.6 µM; 350,000 tested, 0.67% active; AID 651661;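 active = mean inhibition of at least 50% after viability correction, with every replicate also passing that limit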;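 note: firefly luciferase signal divided by Alamar Blue viability fluorescence both relative to DMSO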
PAX8 reporter = lowers PAX8-driven luciferase in RMG-I cells; RMG-I TPO-luciferase reporter, SteadyGlo, 24 h; inhibition, % at 12.6 µM; 360,000 tested, 1.2% active;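 active = mean replicate inhibition at least 60% with every replicate also reaching 60%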;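 note: luciferase light reporting Pax8 driven TPO promoter activity; plate controls were median of neutral control wells for no effect and mitoxantrone controls for full effect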
KKLEB tox = CF airway cell cytotoxicity counter-screen; KKLEB CF airway cells viability, ATPlite luminescence, overnight; active compounds read low; cells stimulated with P. aeruginosa culture filtrate; activity change (cytotoxicity), % at 5 µM; 360,000 tested, 0.36% active; AID 602141;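 active = corrected activity change at or below -50% at 5 µM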
CF NFkB block = cystic fibrosis NF-kB activation inhibition. KKLEB NF-kB-GFP reporter, PAF-induced, GFP fluorescence overnight. inhibition, % at 5 µM. 360,000 tested, 0.86% active. AID 588850;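 active = at least 50% inhibition at 5 µM, scaled per plate between neutral and stimulator controls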;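 note: PAF is a Pseudomonas aeruginosa culture filtrate used as stimulus; plate controls were PAF-stimulated DMSO wells for no effect and unstimulated DMSO wells for full effect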
Mdm2 MdmX conf = Mdm2/MdmX (human) interaction inhibition, confirmed; shares compounds with HIF-2a inh; 740 tested, 99% active; SaOS-2 split-luciferase Mdm2/MdmX complementation, luminescence; inhibition, % at 8 µM;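 active = mean inhibition of the luminescence signal across two replicates at or above 26 percent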
Target sequence (O15151 whole entry, looked up): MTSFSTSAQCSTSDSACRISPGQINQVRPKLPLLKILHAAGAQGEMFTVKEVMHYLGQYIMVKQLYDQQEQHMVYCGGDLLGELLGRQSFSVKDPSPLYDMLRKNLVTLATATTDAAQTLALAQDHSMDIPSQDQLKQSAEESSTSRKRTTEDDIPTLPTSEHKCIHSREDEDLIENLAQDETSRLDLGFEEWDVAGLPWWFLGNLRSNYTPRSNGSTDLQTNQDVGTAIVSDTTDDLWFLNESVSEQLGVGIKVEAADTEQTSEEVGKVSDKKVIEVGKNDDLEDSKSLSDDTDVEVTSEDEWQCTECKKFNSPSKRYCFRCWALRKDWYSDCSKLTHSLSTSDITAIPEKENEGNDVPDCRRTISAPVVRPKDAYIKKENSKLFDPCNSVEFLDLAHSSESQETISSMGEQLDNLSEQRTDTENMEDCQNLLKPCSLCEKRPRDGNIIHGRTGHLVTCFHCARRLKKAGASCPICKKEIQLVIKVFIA
Target sequence (Q00987 whole entry, looked up): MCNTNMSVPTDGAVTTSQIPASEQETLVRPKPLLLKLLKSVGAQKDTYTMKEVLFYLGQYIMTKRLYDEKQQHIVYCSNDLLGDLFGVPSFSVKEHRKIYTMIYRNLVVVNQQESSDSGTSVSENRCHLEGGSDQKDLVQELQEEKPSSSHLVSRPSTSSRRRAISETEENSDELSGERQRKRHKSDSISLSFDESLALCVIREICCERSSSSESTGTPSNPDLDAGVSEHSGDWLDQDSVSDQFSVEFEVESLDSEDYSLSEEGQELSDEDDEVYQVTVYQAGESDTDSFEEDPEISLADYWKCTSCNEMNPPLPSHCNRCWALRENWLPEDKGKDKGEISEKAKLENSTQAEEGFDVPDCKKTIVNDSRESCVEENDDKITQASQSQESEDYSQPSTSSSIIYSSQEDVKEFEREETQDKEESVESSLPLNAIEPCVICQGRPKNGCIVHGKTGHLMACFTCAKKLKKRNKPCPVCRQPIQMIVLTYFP
HIF-2a conf = HIF-2a inhibition, single concentration confirmation; shares compounds with HIF-2a inh; 786-0 RCC cells, HIF-2a luciferase reporter luminescence, overnight; inhibition, % at 18.8 µM; 1,800 tested, 56% active; AID 651580;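 active = mean inhibition across four replicates of at least 40 percent at the single tested concentration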
HIF-1a counter = counter-screen for HIF-2a inhibitors: HIF-1a inhibition in MiaPaCa-2 cells; shares compounds with HIF-2a inh; MiaPaCa-2 HIF-1a luciferase reporter, desferoxamine, overnight; inhibition, % at 18.8 µM; 1,800 tested, 72% active;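 active = mean inhibition of the reporter signal across four replicates at the single tested dose of 50% or more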
Numbers without * were called inactive; . = no result given. In the library only some 2.1% were active in any assay of this set; here they are far more common.

SMILES	HIF-2a inh	EWS-Fli inh	PAX8 reporter	KKLEB tox	CF NFkB block	HIF-2a conf	HIF-1a counter	others
C=CS(=O)(=O)N(Cc1ccc(Cl)c(Cl)c1)C[C@@H](O)CO	0.8	.	.	-7.1	37.4	.	.	Mdm2 MdmX conf=94.0*
C[C@H]1CN([C@@H](C)CO)S(=O)(=O)c2ccc(/C=C/c3ccccc3)cc2O[C@@H]1CN(C)C(=O)Nc1cc(F)ccc1F	.	-4.8	-17.7	.	.	.	.
CCOC(=O)c1c(C)[nH]c(C(=O)Nc2ccc(NC(C)=O)cc2)c1C	88.3*	-7.2	10.7	3.9	2.7	95.8*	84.4*
CC(C)NC(=O)N1CC[C@@H]2[C@H]1c1cc(Br)ccc1N(C)[C@H]2CO	.	7.6	8.9	.	.	.	.
COc1ccc(-c2oc3ncn(CCN4CCOCC4)c(=N)c3c2-c2ccc(OC)cc2)cc1	45.4*	.	23.5	-24.5	14.2	12.3	85.5*
CCc1ccc(C(=O)Cn2ncc(Cl)c(Cl)c2=O)cc1	96.0*	.	.	-68.0*	84.5*	-18.6	104.5*	Mdm2 MdmX conf=103.2*
C#CCN(C[C@@H]1[C@@H](OC(=O)NCCCCCC)[C@@H](OC(=O)NCCCCCC)Cn2c(=O)ccc(=O)n21)S(=O)(=O)c1ccc(C)cc1	95.1*	66.5*	112.7*	-88.7*	87.1*	90.6*	106.9*
COc1ccc2c(n1)Sc1nc3ccccc3nc1N2	91.6*	-77.2	-60.7	7.5	-92.7	-245.7	-22.3
O=C(C[C@@H]1C=C[C@@H](NC(=O)C2CCOCC2)[C@H](CO)O1)Nc1nccs1	.	-7.7	.	.	.	.	.
NC(=O)C1=C(c2ccccc2)c2ccccc2C1=O	50.7*	7.0	-8.4	-10.9	15.8	38.5	-3.2
CC(C)N1CCc2c(sc(NC(=O)c3ccc([N+](=O)[O-])o3)c2C(N)=O)C1	90.3*	36.3	95.6*	9.0	78.8*	79.1*	103.4*
CCN(CC)c1ccc2c(C)c(Cl)c(=O)oc2c1	-71.0	16.9	4.2	-8.7	4.6	.	.
CC(C)=CCOc1ccc([C@@H]2COc3c(ccc4c3C=CC(C)(C)O4)C2)c(O)c1	61.1*	10.6	.	-0.1	3.5	-25.7	100.5*
C[C@@H]1CN([C@H](C)CO)C(=O)c2cc(NS(=O)(=O)c3cn(C)cn3)ccc2O[C@@H](C)CCCCO[C@H]1CN(C)Cc1ccncc1	.	-3.9	-4.1	.	.	.	.
O=C(O)c1cc(N/N=C/c2ccc3c(c2)OCO3)ccc1Cl	-6.5	2.9	-30.5	3.3	-9.7	.	.
CCC(=O)Nc1sc(Cc2ccc3c(c2)OCO3)c(C)c1C(N)=O	20.7	3.3	-18.1	-6.1	10.9	.	.
COc1ccc2c3c(n(C)c2c1)[C@H](CO)N(Cc1ccccc1OC)CC31CCN(C(=O)C2CC2)CC1	.	3.1	8.8	.	.	.	.
COc1cccc(S(=O)(=O)N2CCCCN3[C@H](C2)[C@@H](c2ccc(C#CCC(C)C)cc2)[C@@H]3CO)c1	.	2.3	19.3	.	.	.	.
COc1ccc(-c2oc3ncnc(NCCN4CCOCC4)c3c2-c2ccc(OC)cc2)cc1	46.6*	.	.	-31.4	35.7	30.2	89.8*
CC(C)n1c(/C=C/[C@@H](O)C[C@@H](O)CC(=O)O)c(-c2ccc(F)cc2)c2ccccc21	39.0*	41.5	11.3	-3.0	45.5	20.1	-38.7
C[C@@H]1CN([C@@H](C)CO)C(=O)c2cccc(NC(=O)Nc3ccc(F)cc3)c2O[C@@H]1CN(C)C	.	0.6	5.8	.	.	.	.
COc1ccc2c3c([nH]c2c1)[C@H](CO)N(C(=O)Nc1ccc(F)cc1)CC31CN(S(=O)(=O)c2cn(C)cn2)C1	.	14.7	.	.	.	.	.
[O-]/C(=C(\C(=S)Nc1cccc2ccccc12)[n+]1ccccc1)c1ccc2c(c1)OCCO2	69.6*	.	16.0	11.9	-5.0	-40.2	34.0
Cn1nc([N+](=O)[O-])nc1Sc1nnc(-c2ccccc2)o1	30.9	.	.	-13.4	27.7	.	.	Mdm2 MdmX conf=75.2*

Compound activity as filed in PubChem.
